ChEMBL document CHEMBL4513216, “Probing the Open Global Health Chemical Diversity Library for Multistage-Active Starting Points for Next-Generation Antimalarials” (ACS Infect Dis, 2020)
About 2,700 (4%) of roughly 68,000 compounds showed an effect of 50% or more. Only a selection was taken, and strong results are over-represented in it overall.

tested on: Plasmodium berghei; experiment: Screen against P. berghei liver stage (PbLuc), transformed with Luciferase, at 2uM; format: functional, HepG2; settings: tested at 2 uM

Row | SMILES | INHIBITION
1 | O=C(N1CCOCC1)N1CCc2[nH]nc(COc3cccc(Cl)c3)c2C1 | 5.04%
2 | Cc1ccc2c(C)c(C(=O)NCc3csc(N)n3)oc2c1 | -27.36%
3 | CCc1nccn1CCC(=O)N1CC(=O)N(c2ccccc2C)CC1C (configuration not stated) | 26.21%
4 | CN(Cc1cccnc1)CC1CCCN1c1cccnn1 (configuration not stated) | 33.31%
5 | CC(C)CCN1CC2(CCN(C3CCCOC3)CC2)OC1=O (configuration not stated) | 57.47%
6 | Cc1cnc(N2C(=O)CSC2c2ccc(N(C)C)cc2)s1 (configuration not stated) | -8.23%
7 | CCCNC(=O)c1nn(CC)cc1Cl | -40.28%
8 | Cc1cnc(Nc2cccc(C3CCCN3Cc3cn(C)nc3C)n2)s1 (configuration not stated) | -15.38%
9 | Cc1nc(NCC(O)CN2CCCCCC2)c2c(C)noc2n1 (configuration not stated) | 30.87%
10 | COc1ccccc1C1(CNc2ncc(S(N)(=O)=O)s2)CC1 | 7.67%
11 | COc1ncnc2c1CCN(C(=O)NCc1cccnc1)CC2 | 46.02%
12 | NCC1[C@H]2CN(Cc3ccccc3)C[C@@H]12 (some centres not stated) | 55.7%
13 | O=C(c1cccnc1O)N(Cc1cccs1)CC1CCCO1 (configuration not stated) | 64.9%
14 | Cc1cccc(C2(O)CCN(C(=O)c3ccccn3)CC2)c1C | 14.59%
15 | CN(C)c1nccc(N2CCO[C@H]3CN(Cc4nccn4C)C[C@H]32)n1 | 11.6%
16 | CSC(C)CCN(Cc1ccccn1)Cc1sccc1C (configuration not stated) | -22.06%
17 | CN(C(=O)c1ccco1)C1CCC(NC(=O)OC(C)(C)C)CC1 (configuration not stated) | 38.67%
18 | Cc1cccc(CN2CCC23CCCNC3)n1 (configuration not stated) | 20.51%
19 | CC(=O)c1c(F)cccc1NCC(O)c1ccc(F)c(F)c1 (configuration not stated) | 4.26%
20 | O=C(CN1CCc2cncnc2C1)NCCOc1ccccc1 | 10.62%
21 | CCC(CC)c1cc(CNC(=O)N2CCCC(C(=O)NC)C2)on1 (configuration not stated) | 59.8%
22 | CCn1ncc(C(=O)NCc2ccc(C)c(OC)c2)c1C(F)(F)F | 55.52%
23 | CC(=O)N[C@H]1C[C@@H](c2nc(-c3ccc4c(c3)OCO4)no2)N(C)C1 | 57.31%
24 | O=C(NCCO)C1(Cc2ccccc2-c2ccncc2)CCOCC1 | 26.14%
25 | N[C@@H]1CC[C@H](C(=O)NCCn2cc(Cl)cn2)C1 | 61.95%
26 | Cc1cccc(CN2C[C@@H]3OCCN(c4ccnc(N(C)C)n4)[C@@H]3C2)c1 | 53.55%

Row | SMILES | INHIBITION
27 | CN(C)C(=O)c1cccc(CCNS(=O)(=O)c2ccccc2)c1 | 49.08%
28 | O=C(NCC1CCOC1)N1CCN(Cc2ccc3c(c2)CCO3)CC1 (configuration not stated) | 10.62%
29 | COc1ccc2c(c1)CCN(Cc1cscn1)CC2 | 1.54%
30 | CCn1ncc2[nH]c(-c3cc(OC)c(OC)cc3OC)nc21 | 13.04%
31 | N#Cc1ccc(C(=O)N2CC[C@H]3[C@@H]2CCC(=O)N3c2cccnc2)cc1 | -11.44%
32 | Cc1ccc(S(=O)(=O)NC[C@H]2OC[C@@H](NCc3ccccc3)[C@@H]2O)cc1 | 75.87%
33 | COc1cccc(OCC2CCCN(C(=O)c3cnn(C)c3)C2)c1 (configuration not stated) | 29.13%
34 | Cc1nnc([C@@H]2C[C@H]3CN(C4CCC4)C[C@H]3O2)[nH]1 | 4.07%
35 | Cc1nnsc1CN(C)C(=O)CN1CC2(CCNCC2)OC1=O | -7.96%
36 | Cc1cccc(Nc2cccc(C3CCCN(Cc4ncc[nH]4)C3)n2)n1 (configuration not stated) | 7.02%
37 | Cc1cccc(C(=O)NCCCN2CCc3ccccc3C2)c1C | 28.88%
38 | COCC(NC1CCSCC1)c1ccnn1C (configuration not stated) | 27.55%
39 | CCc1nc(CN(C)C2CCN(CCn3cccn3)C2)no1 (configuration not stated) | 51.94%
40 | CC(c1ccco1)N(C(=O)c1cccc(C#N)c1)C1CC1 (configuration not stated) | 32.93%
41 | CCN1CCNC(=O)C12CCN(S(=O)(=O)c1ccc(F)cc1)CC2 | 26.55%
42 | CN(C)CCOC1CC2(CCN(c3cnccn3)CC2)c2ccccc21 (configuration not stated) | 20.21%
43 | c1cc(CN2CCOCC3(C2)CN(Cc2nccs2)CCO3)ccn1 (configuration not stated) | 24.93%
44 | CC(C)c1nc2c(n1C)CCN(CC(=O)Nc1nccs1)C2 | -15.91%
45 | COc1c(CNC2CCN(C(=O)C(C)C)CC2)c(C(C)C)nn1C | 11.2%
46 | O=C(Cc1ccccc1F)N1C[C@@H]2COC[C@]2(COc2cccnc2)C1 | -2.44%
47 | COC(=O)Cn1c(=O)[nH]c2cn(-c3ccc(F)cc3)c(=O)n21 | -3.97%
48 | Cc1nnc(N2C[C@@H]3CCCO[C@@H]3[C@H](N3CCCC3=O)C2)s1 | 21.57%
49 | COc1c(CNCC(O)c2ccccc2F)c(C(C)C)nn1C (configuration not stated) | -72.31%
50 | Cc1ccc(N2CCCC(NCc3cccc4c3OCCO4)C2)nn1 (configuration not stated) | 15.13%
51 | O=C1CC(c2ccncc2)C2(CCN(Cc3cccnc3)CC2)N1 (configuration not stated) | -4.26%
52 | O=C(COc1coc(CN2CCCCC2)cc1=O)Nc1cccc(Cl)c1 | -13.13%

Row | SMILES | INHIBITION
53 | NC1CCc2c(ccc(=O)n2Cc2ccncc2)C1 (configuration not stated) | 55.11%
54 | CN(C)C(=O)[C@@H]1C[C@@H]2CCN(Cc3nccs3)C[C@@H]2O1 | -31.39%
55 | Cc1ncnc2c1CCN(Cc1ccc3c(c1)OCO3)CC2 | -39.9%
56 | CCc1n[nH]c(SCC(=O)N2CCc3[nH]nc(C4CCC4)c3C2)n1 | 23.45%
57 | COCCNC(=O)CSCc1nc(O)c2cc(C(C)C)sc2n1 | -43.28%
58 | O=C(O)[C@@H]1CN(Cc2c[nH]c(CC3CCCC3)n2)C[C@H]1c1ccncc1 | 25.35%
59 | CCO[C@H]1CO[C@@]2(CCCN(S(=O)(=O)c3ccccc3)C2)C1 | -89.74%
60 | CCc1sc(-c2nnc(CNCCn3cc(C)cn3)o2)cc1C | 53.03%
61 | O=C(CC(F)(F)F)Nc1cc(F)ccc1OCC1CCCO1 (configuration not stated) | 56.03%
62 | NS(=O)(=O)Cc1ccc(CNC(=O)NCC2CCOC2)cc1 (configuration not stated) | -27.91%
63 | O=C(c1ccno1)N1CCCC(c2ncncc2-c2ccncc2)C1 (configuration not stated) | 6.13%
64 | CCc1cn[nH]c1C1CCCN(C(=O)c2cc(C(C)C)on2)C1 (configuration not stated) | 22.34%
65 | Cc1cc(C(F)(F)F)nc(CNC(=O)CCC2CCCN(C)C2)n1 (configuration not stated) | -28.09%
66 | CCn1c(CC2CCN(S(=O)(=O)N3CCCCC3)CC2)nn(C)c1=O | 50.41%
67 | CN(C)CCOCc1cncc2c1CCN(Cc1ccccn1)C2 | 56.21%
68 | CCOCC(=O)N1CCC(Oc2ccc(Cl)cn2)CC1 | -4.69%
69 | c1cc(CN2CCOCC3(CCN(CC4CCOCC4)CC3)C2)ccn1 | 26.76%
70 | CC(=O)N(C)CC(=O)NC1(c2ccc(Cl)c(Cl)c2)CC1 | 23.45%
71 | CCOC(=O)N1CCN(C(=O)C2Cc3ccccc3CN2C)CC1 (configuration not stated) | -55.24%
72 | Cn1nccc1C(=O)N1CCC(c2ncc(Cl)cc2S(C)(=O)=O)CC1 | 76.78%
73 | Cc1nc(CNCC2CNc3ccnn3C2)cs1 (configuration not stated) | 0.05%
74 | CCCN(C)c1ccc(C(=O)Nc2c(C)nn(C(C)C)c2C)cc1 | -17.64%
75 | CC(C)CC(C#N)NC(=O)COC1CCCCC1 (configuration not stated) | 30.23%
76 | c1cc(CCNc2ccc(CC3CCNC3)cn2)ccn1 (configuration not stated) | -6.19%
77 | Cc1noc(C)c1CNC(=O)N(C)C1CCN(c2ccccc2)C1=O (configuration not stated) | -7.88%
78 | COc1cccc(C(=O)N2CCCC(CNS(C)(=O)=O)C2)c1 (configuration not stated) | 2.74%

Row | SMILES | INHIBITION
79 | CN(Cc1cncnc1)[C@@H]1CN(Cc2ccco2)C[C@@H]2CCCO[C@@H]21 | -37.2%
80 | COc1ccc(F)cc1S(=O)(=O)N1CCC(Oc2ccc(Cl)cn2)CC1 | 54.73%
81 | Cc1ccc(C)n1-c1c(C(=O)NCC(C)N(C)C)cnn1C (configuration not stated) | 28.5%
82 | CCS(=O)(=O)c1ncc(CN(C)Cc2ccccn2)n1CCOC | -40.94%
83 | Cc1ccccc1CN(CCN(C)C)Cc1ccccc1C(=O)O | 4.12%
84 | CCN(Cc1noc(CC(C)C)n1)C[C@]1(O)CCCN2CCCC[C@@H]21 | 6.33%
85 | COC(=O)[C@H](C)NC(=O)c1nc(C2CC2)n(-c2ccccc2Cl)n1 | 13.65%
86 | Cc1cc(C)c(S(=O)(=O)Nc2c(C)nc(N(C)C)nc2C)cc1C | -46.61%
87 | O=C(c1cnc(COc2ccccc2)nc1O)N1CCC(F)(F)CC1 | 10.91%
88 | Cn1c(N)nnc1SCC1OCCc2ccccc21 (configuration not stated) | 18.52%
89 | O=C1CO[C@H]2CN(S(=O)(=O)c3ccccc3)C[C@H]2N1c1ccccc1 | 53.27%
90 | CC(=O)N1CC(Cc2nccc3ccn(C)c23)C1 | 20.08%
91 | CC[C@@H]1N(CC2CC2)CCC[C@]12CCC(=O)N2 | 10.49%
92 | CCc1[nH]ncc1C(=O)N1CCN(c2nccc(OC)n2)CC1 | -85.11%
93 | c1ccc(-n2nnnc2NCc2ccc3c(c2)OCO3)cc1 | -26.04%
94 | CCn1cc(C(=O)N(C)Cc2c(F)cccc2Cl)cn1 | 53.13%
95 | CCN1CCCC(NC(=O)c2ccc(C)[nH]c2=O)C1 (configuration not stated) | -53.67%
96 | CNC(=O)C1CN(c2ccnc(C)n2)CCN1Cc1ccccc1 (configuration not stated) | -10.89%
97 | COCC(O)CN(C)c1cc(C(F)(F)F)nc(-c2cccnc2)n1 (configuration not stated) | -2.47%
98 | Cc1cccc(CN2C[C@@H]3CC[C@H]2CN(Cc2[nH]cnc2C)C3)n1 | 25.68%
99 | CN(CCOCC1CC1)C(=O)Nc1ccc([S+](C)[O-])cc1 (configuration not stated) | -88.39%
100 | Cc1ccc(S(=O)(=O)NC(=O)CCOCC(C)C)s1 | -13.12%
101 | COCCN(Cc1ccncc1)C(=O)C1COc2c(cccc2OC)C1 (configuration not stated) | 45.82%
102 | CCc1nnc2n1CCN(Cc1csc(-c3cnn(C)c3)n1)C2 | -4.69%
